Shown are actives, neighbours in structure and some others; about 1.2% of the full set was active somewhere.
CR mimetic SO = yeast age-related superoxide inhibition as caloric restriction mimetic. actives 0.18% (n = 330,000). superoxide response (% of plate mean), % at 10 µM. S. cerevisiae aged cells, superoxide DHE fluorescence; hits give low values. AID 2690;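 active means superoxide response under a set limit, about three screen SD below normal, cut at about 65% in these data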;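 further: yeast aged for seven days with compound at 30 °C before DHE staining; 100% = average MFI of all compound-treated wells on the plate with controls excluded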
Platelet DG rel = platelet dense granule release activity. human platelet-rich plasma, SFLLRN dense granule ATP release, luminescence. inhibition, %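 (compounds screened at 7.5 µM in platelet-rich plasma)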. actives 0.22% (n = 300,000). AID 1663;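 active means mean replicate score, as percent of positive control, at or above 50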
VLA-4 inh = inhibition in a human VLA-4 binding assay; P13612; VLA-4 expressing cells, ligand binding flow cytometry; inhibition, % (about 7 µM as worked out from the volumes in the protocol); actives 0.2% (n = 330,000); in the data active means inhibition above about 50%
ABCB6 inh MLPCN = blocks the human ABCB6 transporter | AID 602162 | K562-ABCB6 porphyrin accumulation, flow cytometry, 1 h; hits give low values | actives 0.19% (n = 360,000) | fluorescence ratio to DMSO, % at 10 µM | Q9NP58;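 active means fluorescence ratio to DMSO below 75%, the collection mean minus 3 SD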;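 further: signal is porphyrin accumulated inside mitochondria; 100% equals median channel fluorescence of DMSO control wells; lower ratio means ABCB6 inhibition with less porphyrin fluorescence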
SKN-1 inh = blocks SKN-1 activity in C. elegans; C. elegans VP596 Pgst-4::GFP/RFP ratio, acrylamide-induced, 24 h; inhibition, % at 21.8 µM; actives 0.49% (n = 360,000);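 active means interference check ratio from 0.5 to 1.5 plus GFP to RFP signal ratio inhibition reaching or exceeding a fixed threshold, cut at about 30% in these data, passing the limit was not always enough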
The depositor's hits bear a star; · = not tested or not shown.

SMILES	CR mimetic SO	Platelet DG rel	VLA-4 inh	ABCB6 inh MLPCN	SKN-1 inh
COc1nnc(-c2ccc(C)c(S(=O)(=O)NCC3CCCO3)c2)c2ccccc12 (stereo unspecified)	108.8	0.7	5.0	93.0	5.2
Cc1ccc(C2=NC(C)(C)N=C2SCC(=O)Nc2ccc(Cl)cc2)cc1	94.8	-1.4	6.6	66.0*	15.6
CN(C)c1ccc(N=Nc2cccc(F)c2)cc1	94.7	-40.8	1.1	124.0	34.2*
CCC(=O)N1Cc2cc(C(=O)Nc3nccs3)nc(-c3cccc(-c4ccccc4OC)c3)c2[C@@H]1CCO	·	·	·	94.0	10.7
COc1ccc(S(=O)(=O)N(CC(=O)N2CCN(c3ccccc3OC)CC2)c2ccccc2)cc1	83.6	·	-5.0	91.0	37.0*
O=C(O)CCC1C(=O)NC(=O)CC1c1ccccc1 (stereo unspecified)	·	·	·	104.0	8.1
CCOc1ccccc1NC(=O)CSc1ncnc2c1oc1ccccc12	111.1	5.7	·	93.0	34.5*
C=CCNc1nc(NCc2ccc(N(C)C)cc2)c2sc(-c3ccccc3)cc2n1	·	·	·	99.0	-2.3
CCOC(=O)N1CCN(CC(O)COc2c(OC)cccc2OC)CC1 (stereo unspecified)	95.1	-11.2	11.6	88.0	-19.6
CC(C)(C)N1NC(=O)Nc2ccccc2C1=O	110.5	3.0	-3.3	141.0	14.1
CC(=NO)C1(C)CC=CCC1CO (stereo unspecified)	·	·	·	99.0	5.8
CC(C)(C)c1ccc(C(O)c2ncc(-c3ccc(F)cc3)[nH]2)cc1 (stereo unspecified)	·	·	·	93.0	3.3
O=S(=O)(c1ccc2c(c1)C(=NO)c1cc(S(=O)(=O)N3CCCCC3)ccc1-2)N1CCCCC1	96.8	-5.5	45.2	72.0*	9.6
CCCCOc1ccccc1C1C(C(=O)OC)=CN(CC)C=C1C(=O)OC	99.9	51.1*	6.8	99.0	-8.0
COc1ccc2oc(=O)c(/C(N)=N/NC(=O)c3ccncc3)cc2c1	97.8	-0.3	5.0	104.0	38.1*
COc1ccc(-c2cc3nc4n(c(=O)c3s2)CCC4)cc1	95.1	22.6	-4.5	99.0	9.9
COc1ccc(Cc2nc(-c3ccc(Cl)cc3)no2)cc1	101.7	-5.4	15.0	90.0	35.4*
O=C1/C(=C/c2cccc([N+](=O)[O-])c2)CCc2ccccc21	111.0	-5.0	5.7	99.0	2.8
C[C@@H]1CN([C@H](C)CO)C(=O)CCCn2cc(nn2)CO[C@H]1CN(C)C(=O)c1ccccc1	·	·	·	101.0	-21.5
CCOC(=O)Nc1nc(-c2ccc(F)cc2F)cs1	106.1	1.5	-3.8	101.0	56.2*
O=C(NC1CS(=O)(=O)CC1NCc1ccccc1)c1ccccc1 (stereo unspecified)	104.4	5.7	-0.9	113.0	36.5*
COCCNC(=O)C(c1ccc(C)o1)N(Cc1ccc(OC)cc1)C(=O)Cn1nnc2ccccc21 (stereo unspecified)	90.0	-2.1	-12.5	89.0	35.2*
COc1ccc(CC(=O)Nc2nnc(SCc3ccccc3)s2)cc1S(=O)(=O)N1CCOCC1	100.0	-0.3	20.3	100.0	60.9*
COc1ccc(-c2c(C(=O)c3ccccc3)[nH]c(N)c2C(=O)NCc2ccccc2)cc1OC	·	·	·	96.0	-4.3
O=C(Nc1nc(-c2ccc(Cl)s2)cs1)c1cccs1	100.3	4.2	7.6	104.0	48.2*
SMILES	CR mimetic SO	Platelet DG rel	VLA-4 inh	ABCB6 inh MLPCN	SKN-1 inh
COc1ccc2nc(Nc3nc(CSc4ccc(C)cc4)cc(=O)[nH]3)nc(C)c2c1	117.0	-3.4	6.5	89.0	-19.6
CCOCC(=O)Nc1cccc(Br)c1	109.2	-5.6	13.4	95.0	37.1*
c1ccc(-c2cc3c(N4CCOCC4)ncnc3s2)cc1	102.7	2.6	1.9	96.0	38.0*
CCOC(=O)c1ccc(NC(=O)c2nc(SC)ncc2Cl)cc1	90.0	3.0	38.2	96.0	3.2
COc1ccc(NC(=O)/C(C#N)=C/c2ccc(Sc3nncn3C)c([N+](=O)[O-])c2)cc1	126.3	-10.4	52.2*	95.0	-1.3
CC1CCCCN1C(=O)Cn1c(=O)oc2ccccc21 (stereo unspecified)	100.0	-0.5	-5.3	101.0	-0.9
COCc1cn(CC(=O)c2sc(NC(=O)C(C)(C)C)nc2C)nn1	·	·	·	120.0	4.7
COc1ccc(CN2C(=O)CCCC2(C)c2nc3ccccc3[nH]2)cc1 (stereo unspecified)	·	·	·	94.0	-1.8
CNc1cncc(-c2ccc(CN3CCOCC3)cc2)n1	·	·	·	104.0	-0.3
O=C(Nc1ccc(F)c(Cl)c1)c1ccc2sc([C@H]3C[C@H](O)[C@@H](CO)O3)nc2c1	·	·	·	94.0	22.9
O=C(C#Cc1ccccc1)c1cccc([N+](=O)[O-])c1	83.8	0.6	23.7	71.0*	5.7
COc1ccc(C(=O)Nc2cccc(OC(=O)c3ccc(C)c(C)c3)c2)cc1	94.9	-5.4	-21.0	99.0	41.7*
c1ccc(CNc2nc(NCCc3ccncc3)c3sccc3n2)cc1	·	·	·	97.0	2.4
CCOC(=O)C1(Cc2cccc(OC)c2)CCN(CC=C(C)C)CC1	88.5	57.4*	2.2	99.0	-13.6
N/C(=N\OC(=O)c1ccc(Cl)cc1Cl)c1cccnc1	108.1	8.5	-4.9	95.0	53.8*
COC(=O)C[C@H]1C=C[C@H](NC(=O)c2cccc(F)c2)[C@@H](CO)O1	·	·	·	·	3.6
COc1ccc(/C=C/c2nc3ccccc3n2C)cc1	99.0	112.8*	-5.6	97.0	-16.6
COc1ccc(C(=O)c2oc3ccc(OC)cc3c2N)cc1	110.0	2.6	0.0	102.0	43.8*
CCOC(=O)C1CCCN(S(=O)(=O)c2ccc(S(=O)(=O)N3CCCC3)cc2)C1 (stereo unspecified)	93.5	6.1	-2.0	90.0	-3.6
O=C(NCc1n[nH]c(=S)n1-c1ccc(F)cc1)c1ccc(S(=O)(=O)N2CCOCC2)cc1	124.1	2.2	0.0	100.0	37.7*
Cc1cc(C(=O)Nc2nc3c(s2)CCCC3)cs1	117.8	4.4	7.5	94.0	-5.4
Cn1c(/C(C#N)=C(\O)c2ccc([N+](=O)[O-])s2)nc2ccccc21	108.8	-4.5	5.4	96.0	40.4*
Clc1ccc(OCCCc2nc(-c3ccncc3)no2)c(Cl)c1	125.2	-4.9	-9.5	98.0	43.3*
O=C(c1cccc([N+](=O)[O-])c1)N1CCN(c2cccc(Cl)c2)CC1	99.8	-2.8	3.8	98.0	-0.1
Nc1nc2ncccn2c1-c1ccc(C(F)(F)F)cc1	·	·	·	·	3.2
SMILES	CR mimetic SO	Platelet DG rel	VLA-4 inh	ABCB6 inh MLPCN	SKN-1 inh
Cc1cc2c(cc1C)C(c1ccccc1F)CC(=O)N2 (stereo unspecified)	102.8	0.5	8.7	94.0	-7.1
COCCNC(=O)C1(C)CCCN(C(=O)c2cc(F)cc(F)c2)C1 (stereo unspecified)	·	·	·	103.0	-10.9
CCN(CC)c1ccc(/C=c2\sc3nc4ccccc4n3c2=O)c(O)c1	·	0.5	·	139.0	45.3*
Cc1ccc(C(=O)N(C)CC(=O)Nc2ccc(N3CCOCC3)cc2)s1	141.9	0.9	3.4	101.0	35.2*
COC(=O)/C=C1\S/C(=N\N=C\CC(=O)OC)NC1=O	108.5	15.3	0.4	99.0	36.5*
COc1ccc(C2CC(c3ccccc3)=NN2C(=O)c2cccs2)cc1 (stereo unspecified)	97.6	-4.5	-13.9	96.0	37.2*
C/C(=N/OCc1ccc(Br)cc1)c1ccccn1	94.4	4.3	4.7	87.0	53.7*
O=S(=O)(Nc1ccc(-c2ccc3nncn3n2)cc1)c1ccccc1Cl	80.7	60.9*	0.8	102.0	13.1
